The results in this text go back to paper PMC3218832.

Common to all, as to experiment: protein binding microarray; high values mean tight binding
Common to all, as to conditions: dsDNA, one strand shown

The target in assay [1] is RELARELA (p65 homodimer) (Homo sapiens, UniProt Q04206 1-307).
For assay [2], the target named is p50p50 homodimer (Homo sapiens, UniProt P19838 7-356).
For assay [3], the target named is T1, p52p52 homodimer (Homo sapiens, UniProt Q00653 4-332).
T1 sequence: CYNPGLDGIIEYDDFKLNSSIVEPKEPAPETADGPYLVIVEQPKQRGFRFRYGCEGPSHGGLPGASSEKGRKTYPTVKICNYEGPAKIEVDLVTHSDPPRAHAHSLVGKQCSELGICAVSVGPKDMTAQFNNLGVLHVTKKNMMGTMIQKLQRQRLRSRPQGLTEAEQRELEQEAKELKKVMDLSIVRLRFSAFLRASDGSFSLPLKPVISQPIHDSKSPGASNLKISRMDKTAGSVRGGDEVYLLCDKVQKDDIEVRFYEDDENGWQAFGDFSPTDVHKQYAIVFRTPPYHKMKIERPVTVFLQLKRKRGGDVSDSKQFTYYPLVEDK

Assay [4] concerns the target RELA (p65) subunit of heterodimer;p50 subunit (Homo sapiens;Homo sapiens, UniProt Q04206;P19838 1-307;7-356).
In assay [5] the target is RELA (p65) subunit of heterodimer;p52 subunit (Homo sapiens;Homo sapiens, UniProt Q04206;Q00653 1-307;4-332).
In assay [6] the target is RELB subunit;p50 subunit (Homo sapiens;Homo sapiens, UniProt Q01201;P19838 120-401;7-356).
The target in assay [7] is T2, RELB subunit;p52 subunit (Homo sapiens;Homo sapiens, UniProt Q01201;Q00653 120-401;4-332).
T2 sequence 1: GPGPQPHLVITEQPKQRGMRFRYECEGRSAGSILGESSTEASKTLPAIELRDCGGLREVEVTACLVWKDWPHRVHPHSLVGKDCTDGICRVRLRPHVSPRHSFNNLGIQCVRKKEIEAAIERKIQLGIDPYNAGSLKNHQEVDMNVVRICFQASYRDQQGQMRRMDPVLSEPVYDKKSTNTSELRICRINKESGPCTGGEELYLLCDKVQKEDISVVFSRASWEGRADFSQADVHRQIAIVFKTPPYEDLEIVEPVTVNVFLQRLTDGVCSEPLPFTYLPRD
T2 sequence 2: T1 sequence

Assay [8] deals with C-Rel subunit;p50 subunit (Homo sapiens;Homo sapiens, UniProt Q04864;P19838 1-285;7-356).
The target in assay [9] is T3, C-Rel subunit;p52 subunit (Homo sapiens;Homo sapiens, UniProt Q04864;Q00653 1-285;4-332).
T3 sequence 1: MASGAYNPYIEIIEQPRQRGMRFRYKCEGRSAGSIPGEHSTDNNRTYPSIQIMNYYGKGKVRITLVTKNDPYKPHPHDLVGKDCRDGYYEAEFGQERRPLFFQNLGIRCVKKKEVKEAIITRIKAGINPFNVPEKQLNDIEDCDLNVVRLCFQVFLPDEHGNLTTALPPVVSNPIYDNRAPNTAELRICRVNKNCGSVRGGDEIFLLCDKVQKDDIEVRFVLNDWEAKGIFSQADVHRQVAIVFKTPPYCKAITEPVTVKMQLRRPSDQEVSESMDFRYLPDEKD
T3 sequence 2: T1 sequence

Chain of RELARELA (p65 homodimer) (Q04206 1-307): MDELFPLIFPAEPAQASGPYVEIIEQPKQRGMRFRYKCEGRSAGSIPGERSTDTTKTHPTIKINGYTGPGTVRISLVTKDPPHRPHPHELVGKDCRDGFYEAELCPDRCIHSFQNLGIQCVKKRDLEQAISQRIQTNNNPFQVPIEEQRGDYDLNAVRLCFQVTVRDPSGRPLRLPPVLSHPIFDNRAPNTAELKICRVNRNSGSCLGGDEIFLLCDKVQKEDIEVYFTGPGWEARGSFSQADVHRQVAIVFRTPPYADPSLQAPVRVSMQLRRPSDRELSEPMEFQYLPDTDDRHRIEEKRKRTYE
Chain of RELA (p65) subunit of heterodimer;p50 subunit (Q04206 1-307, chain 1 of 2): as the sequence (Q04206 1-307) above
Chain of RELA (p65) subunit of heterodimer;p50 subunit (P19838 7-356, chain 2 of 2): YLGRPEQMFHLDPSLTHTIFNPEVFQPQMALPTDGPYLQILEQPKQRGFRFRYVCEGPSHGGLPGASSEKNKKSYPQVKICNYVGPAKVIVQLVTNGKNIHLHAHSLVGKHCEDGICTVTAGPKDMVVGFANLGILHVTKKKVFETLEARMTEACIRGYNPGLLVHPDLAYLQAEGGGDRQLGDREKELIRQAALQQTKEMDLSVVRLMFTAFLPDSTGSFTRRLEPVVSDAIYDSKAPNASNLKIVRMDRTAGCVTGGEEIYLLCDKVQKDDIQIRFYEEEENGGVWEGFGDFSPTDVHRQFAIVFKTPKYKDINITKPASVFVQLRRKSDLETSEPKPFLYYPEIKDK
Chain of p50p50 homodimer (P19838 7-356): as the sequence (P19838 7-356, chain 2 of 2) above

In the case of CAGATGACCCC, the binding signal is -0.4 z-score in assay [1]; -0.382 z-score in [2]; -0.355 z-score in assay [3]; -0.422 z-score in [4]; -0.386 z-score in assay [5]; -0.204 z-score in assay [6]. The binding signal in assay [7] is -0.302 z-score; in [8], -0.754 z-score; in assay [9], -0.39 z-score.
AAGGTCCTCCT: the binding signal is -0.719 z-score in assay [1]; -0.992 z-score in assay [2]; -0.49 z-score in [3]; -0.86 z-score in assay [4]; -0.773 z-score in [5]; -0.932 z-score in assay [6]. Further, the binding signal in assay [7] is -0.687 z-score; in [8] it was -1.16 z-score; in assay [9] it was -0.643 z-score.
As for CAAGTAATCCC, the binding signal in [1] was -0.158 z-score; in assay [2] it was -0.156 z-score; in assay [3], -0.0587 z-score; in assay [4] it was -0.365 z-score; in assay [5] it was -0.426 z-score; in assay [6] it was -0.117 z-score. The figures for the binding signal in [7], in assay [8] and in assay [9] were -0.123 z-score, 0.0809 z-score and -0.302 z-score, respectively.
For GAATGGCCCCT, the binding signal in assay [1] was -0.247 z-score; in assay [2], 0.432 z-score; in [3], 0 z-score; in assay [4] it was 0.128 z-score; in [5] it was 0.262 z-score; in assay [6], 0.27 z-score. Besides, the binding signal is 0.242 z-score in assay [7], -0.321 z-score in assay [8] and -0.168 z-score in assay [9].
CAGGGTCCCCC: the binding signal in [1] is -0.42 z-score; in assay [2], 0.876 z-score; in [3], 0.451 z-score; in [4], 1.23 z-score; in assay [5] it was 0.881 z-score; in assay [6], 1.22 z-score. For the same sequence, the binding signal in assay [7] came to 1.39 z-score; in assay [8], 0.998 z-score; in assay [9], 0.408 z-score.
Turning to AAGTTAGTCCT, the binding signal was -0.0878 z-score in assay [1]; -1.56 z-score in assay [2]; -0.552 z-score in assay [3]; -1.02 z-score in assay [4]; -0.842 z-score in assay [5]; -1.03 z-score in assay [6]. The binding signal is -0.752 z-score in assay [7], -1 z-score in [8] and -0.837 z-score in assay [9].
On to CAATACGCCCC, for which the binding signal came out at 0.0573 z-score in [1]; 0.196 z-score in [2]; 0.145 z-score in assay [3]; 0.039 z-score in assay [4]; 0.0537 z-score in assay [5]; 0.204 z-score in assay [6]. The binding signal came out at 0.503 z-score in assay [7], 0.297 z-score in [8] and 0.13 z-score in assay [9].
Turning to CGGGTGCCCCC, the binding signal in assay [1] was -0.0899 z-score; in assay [2], 0.777 z-score; in assay [3] it was 0.373 z-score; in assay [4], 0.794 z-score; in assay [5] it was 0.707 z-score; in assay [6], 0.779 z-score. Moreover, the binding signal in [7] is 1.05 z-score; in assay [8], 0.974 z-score; in assay [9], 0.84 z-score.
Consider CAGTTTATCCC, for which the binding signal in assay [1] is 0.419 z-score; in assay [2], -0.117 z-score; in assay [3], 0.0692 z-score; in [4] it was -0.133 z-score; in [5] it was -0.195 z-score; in [6], -0.213 z-score. For the same sequence, the binding signal in [7] was -0.287 z-score; in [8], 0.0891 z-score; in [9] it was -0.0511 z-score.
Consider GGGGAGGTCCT, for which the binding signal is 0.546 z-score in assay [1]; 0.328 z-score in assay [2]; 1.26 z-score in assay [3]; 0.275 z-score in [4]; 0.847 z-score in [5]; 0.375 z-score in [6]. The figures for the binding signal in assay [7], in assay [8] and in assay [9] were 0.376 z-score, 0.314 z-score and 0.559 z-score, respectively.
As to CAGTTCTCCCT, the binding signal amounted to 0.501 z-score in [1]; 1.08 z-score in assay [2]; 0.65 z-score in assay [3]; 0.838 z-score in assay [4]; 0.551 z-score in assay [5]; 1.22 z-score in assay [6]. The binding signal in assay [7] is 1.11 z-score; in [8] it was 0.63 z-score; in assay [9] it was 0.344 z-score.
Take CAGTACGCCCT: the binding signal was -0.311 z-score in assay [1]; -1.79 z-score in assay [2]; -0.678 z-score in assay [3]; -0.914 z-score in [4]; -0.662 z-score in assay [5]; -0.89 z-score in assay [6]. Also, the binding signal in [7] was -0.84 z-score; in assay [8] it was -1.25 z-score; in assay [9], -0.761 z-score.
For the sequence CGGAGAGTCCT, the binding signal in assay [1] is 1 z-score; in assay [2] it was -1.2 z-score; in [3], -0.591 z-score; in [4], -0.159 z-score; in assay [5], -0.629 z-score; in [6], -0.808 z-score. Besides, the values for the binding signal in [7], in assay [8] and in assay [9] were -0.743 z-score, -0.482 z-score and -0.448 z-score, respectively.
As for GAATTCCTCCC, the binding signal is 0.897 z-score in assay [1]; -0.0187 z-score in [2]; -0.00969 z-score in [3]; 0.17 z-score in assay [4]; 0.0178 z-score in assay [5]; -0.14 z-score in [6]. For the same sequence, the binding signal is -0.0714 z-score in [7], 0.325 z-score in assay [8] and 0.177 z-score in assay [9].
As for CAGTGAGTCCC, the binding signal in assay [1] amounted to 0.14 z-score; in [2], 0.525 z-score; in assay [3], 0.308 z-score; in assay [4], 0.411 z-score; in assay [5] it was 0.115 z-score; in assay [6] it was 0.511 z-score. The values for the binding signal in [7], in assay [8] and in assay [9] were 0.164 z-score, 0.393 z-score and 0 z-score, respectively.
